The whole screen tested about 39,000 compounds, of which about 1,500 (3.8%) were called active. The sample as a whole holds a higher share of actives than the screen did.

In this assay the test system is HSkMC (human skeletal muscle cells). The experiment in a line: cytotoxicity call (relative viability < 0.9). Conditions: 10 µM.
For the molecule `C[C@H]1CCCCO[C@H](CN(C)C(=O)Nc2ccc(C(F)(F)F)cc2)[C@@H](C)CN([C@@H](C)CO)C(=O)c2cc(NS(C)(=O)=O)ccc2O1`, the cytotoxicity call is “inactive”.
For the molecule `CCS(=O)(=O)N1CC[C@]2(CC1)CN(CC1CCOCC1)[C@H](CO)c1c2c2ccc(cc2n1C)OC`, the cytotoxicity call is “inactive”.
The same measure for `Cc1ccc(OC(=O)N(C)C[C@@H]2OCc3ccccc3-c3ccccc3C(=O)N([C@@H](C)CO)C[C@@H]2C)cc1`: “inactive”.
The same measure for `COCC(=O)Nc1ccc2c(c1)C(=O)N(C)[C@H]1CC[C@@H](CC(=O)NCc3ccccc3Cl)O[C@@H]1CO2`: “inactive”; for `CC1(COc2ccc3c(c2)ncn3-c2ccc3cccc(N4CCC(N)CC4)c3n2)COC1`: “active”; for `O=C(C[C@H]1C=C[C@@H](NC(=O)c2ccncc2)[C@@H](CO)O1)NCc1ccncn1`: “inactive”.
The same measure for `C[C@@H]1CCCCO[C@@H](CN(C)Cc2ccc3c(c2)OCO3)[C@H](C)CN([C@H](C)CO)C(=O)c2cc(NC(=O)Nc3ccc4c(c3)OCO4)ccc2O1`: “inactive”; for `COc1ccc(NC(=O)N(C)C[C@@H]2Oc3c(NS(C)(=O)=O)cccc3C(=O)N([C@@H](C)CO)C[C@H]2C)cc1`: “inactive”; for `C[C@@H]1CN([C@H](C)CO)C(=O)Cc2cc(NC(=O)Nc3ccc(C(F)(F)F)cc3)ccc2O[C@H]1CN(C)Cc1ccc(-c2ccccc2)cc1`: “active”.
Turning to `C[C@@H]1CCCCO[C@@H](CN(C)Cc2ccc(Cl)c(Cl)c2)[C@H](C)CN([C@H](C)CO)C(=O)c2cc(NC(=O)NC3CCCCC3)ccc2O1`, the cytotoxicity call was “inactive”.
The same measure for `C[C@@H]1CN([C@H](C)CO)C(=O)Cc2cc(NC(=O)Nc3ccc(C(F)(F)F)cc3)ccc2O[C@H]1CN(C)C(=O)NC1CCCCC1`: “inactive”.
The same measure for `CN1CCN(C(=O)C[C@H]2CC[C@@H]3[C@H](COC[C@H](O)CN3C(=O)Nc3ccc4c(c3)OCO4)O2)CC1`: “inactive”; for `C[C@H]1CN([C@@H](C)CO)C(=O)c2cc(NS(=O)(=O)c3ccccc3)ccc2O[C@H]1CN(C)Cc1ccc(-c2ccccc2)cc1`: “inactive”; for `COc1ccc(NC(=O)N(C)C[C@H]2OCCCC[C@H](C)Oc3ccc(NS(=O)(=O)c4cccs4)cc3C(=O)N([C@@H](C)CO)C[C@H]2C)cc1`: “inactive”.
Regarding `COc1ccc(S(=O)(=O)N(C)C[C@@H]2Oc3ccc(NC(=O)c4ccncc4)cc3CC(=O)N([C@@H](C)CO)C[C@H]2C)cc1`, the cytotoxicity call is “inactive”.
Take `Cc1ccc(S(=O)(=O)N(C)C[C@@H]2Oc3ccc(NC(=O)Nc4ccc(C(F)(F)F)cc4)cc3CC(=O)N([C@@H](C)CO)C[C@H]2C)cc1`: the cytotoxicity call was “active”.
The same measure for `C=CCC[C@@H](Cc1ccc(F)cc1)C(=O)O[C@H](CNC(=O)[C@@H](CC=C)CC(=O)N(CCO)Cc1ccccc1)c1ccccc1`: “active”.
The same measure for `COc1ccc(S(=O)(=O)Nc2ccc3c(c2)C(=O)N([C@@H](C)CO)C[C@H](C)[C@H](CN(C)Cc2ccc(-c4ccccc4)cc2)O3)cc1`: “inactive”.
As for `C[C@H](CO)N1C[C@H](C)[C@H](CN(C)S(=O)(=O)c2cccs2)Oc2ccc(NS(=O)(=O)c3cn(C)cn3)cc2C1=O`, the cytotoxicity call was “inactive”.
Regarding `CC(=O)N(C)C[C@@H]1Oc2ncc(C#CC(C)(C)O)cc2C(=O)N([C@@H](C)CO)C[C@H]1C`, the cytotoxicity call is “inactive”.
The same measure for `Cc1noc(C)c1S(=O)(=O)N(C)C[C@H]1OCCCC[C@@H](C)Oc2ccc(NS(C)(=O)=O)cc2C(=O)N([C@@H](C)CO)C[C@@H]1C`: “inactive”.
Take `C[C@H]1CN([C@@H](C)CO)C(=O)c2cc(NS(=O)(=O)c3ccc(F)cc3)ccc2O[C@H]1CN(C)Cc1ccc(Cl)c(Cl)c1`: the cytotoxicity call is “inactive”.
The same measure for `O=C([O-])c1ccccc1-c1c2cc(I)c(=O)c(I)c-2oc2c(I)c([O-])c(I)cc12.[Na+].[Na+]`: “inactive”.
Regarding `CCS(=O)(=O)Nc1ccc2c(c1)C(=O)N(C)[C@H]1CC[C@@H](CC(=O)NCCCN3CCOCC3)O[C@H]1CO2`, the cytotoxicity call was “inactive”.
Consider `CC(C)NC(=O)Nc1ccc2c(c1)C(=O)N([C@@H](C)CO)C[C@@H](C)[C@H](CN(C)S(=O)(=O)c1cn(C)cn1)OCCCC[C@@H](C)O2`, for which the cytotoxicity call is “inactive”.
The same measure for `Cc1noc(C)c1S(=O)(=O)N(C)C[C@H]1Oc2ccc(N(C)C)cc2CC(=O)N([C@@H](C)CO)C[C@H]1C`: “inactive”; for `C[C@@H]1CN([C@H](C)CO)C(=O)Cc2cc(NS(=O)(=O)c3cccs3)ccc2O[C@H]1CN(C)S(=O)(=O)c1cn(C)cn1`: “inactive”.
The same measure for `C[C@@H]1CN([C@H](C)CO)C(=O)c2cc(NS(=O)(=O)c3cccs3)ccc2O[C@@H]1CN(C)S(=O)(=O)c1cccs1`: “inactive”.
For `O=C(Nc1ccc(C(F)(F)F)cc1)Nc1ccc2c(c1)[C@H]1C[C@@H](CC(=O)N3CCc4ccccc4C3)O[C@H](CO)[C@H]1O2`, the cytotoxicity call was “inactive”.
`C[C@@H]1CN([C@@H](C)CO)C(=O)c2cc(NC(=O)Nc3ccc(C(F)(F)F)cc3)ccc2O[C@H]1CN(C)C(=O)NC1CCCCC1`: the cytotoxicity call was “inactive”.
On to `C[C@@H]1CCCCO[C@H](CN(C)CC2CC2)[C@H](C)CN([C@H](C)CO)C(=O)c2cc(NC(=O)C3CCCCC3)ccc2O1`, for which the cytotoxicity call was “inactive”.
The same measure for `COc1ccc(S(=O)(=O)N(C)C[C@H]2OCCCC[C@H](C)Oc3ccc(NC(=O)c4ccccc4)cc3C(=O)N([C@@H](C)CO)C[C@H]2C)cc1`: “inactive”; for `COc1cccc(CNC(=O)c2cc3c(c(-c4cccc(-c5cccc(C#N)c5)c4)n2)[C@H](CCO)N([S@@](=O)C(C)(C)C)C3)c1`: “inactive”.
The same measure for `Cc1noc(C)c1S(=O)(=O)Nc1ccc2c(c1)CC(=O)N([C@H](C)CO)C[C@H](C)[C@H](CN(C)Cc1ccc3c(c1)OCO3)O2`: “inactive”.
The same measure for `C[C@H](CO)N1C[C@H](C)[C@H](CN(C)S(=O)(=O)c2cn(C)cn2)Oc2c(NC(=O)c3cnccn3)cccc2C1=O`: “inactive”.
Take `C[C@@H]1CN([C@@H](C)CO)C(=O)c2cccc(NC(=O)Nc3ccc(C(F)(F)F)cc3)c2O[C@H]1CN(C)Cc1ccc(Oc2ccccc2)cc1`: the cytotoxicity call was “active”.
As to `C[C@@H]1CCCCO[C@@H](CN(C)S(=O)(=O)c2cccs2)[C@H](C)CN([C@@H](C)CO)C(=O)c2cc(NC(=O)CCC(F)(F)F)ccc2O1`, the cytotoxicity call is “inactive”.
In the case of `CC(C)(C(=O)O)c1ccc(C(O)CCCN2CCC(C(O)(c3ccccc3)c3ccccc3)CC2)cc1.Cl` (stereo not drawn), the cytotoxicity call was “inactive”.
The same measure for `CO[C@@H]1CN(C)C(=O)c2cc(NC(=O)C3CC3)ccc2OC[C@H](C)N(C(=O)Cc2ccccn2)C[C@@H]1C`: “inactive”.
Consider `C[C@H](CO)N1C[C@H](C)[C@@H](CN(C)Cc2ccc(-c3ccccc3)cc2)OCc2ccccc2-c2c(n(C)c3ccccc23)C1=O`, for which the cytotoxicity call was “inactive”.
The same measure for `COc1ccc(S(=O)(=O)Nc2ccc3c(c2)CC(=O)N([C@H](C)CO)C[C@H](C)[C@@H](CN(C)S(=O)(=O)c2ccccc2)O3)cc1`: “inactive”; for `CN(C)c1ccc2nc3ccc(N(C)C)cc3[s+]c2c1.O.[Cl-]`: “active”; for `CO[C@H](CN(C)S(=O)(=O)c1ccc(C)cc1)[C@H](C)CN([C@@H](C)CO)S(=O)(=O)c1cccc(Cl)c1`: “inactive”.
The same measure for `COc1ccc(NC(=O)Nc2ccc3c(c2)CC(=O)N([C@H](C)CO)C[C@@H](C)[C@@H](CN(C)Cc2ccc(C(F)(F)F)cc2)O3)cc1`: “active”.
The same measure for `C[C@@H]1CN([C@H](C)CO)C(=O)c2cccc(NS(=O)(=O)c3ccc(F)cc3)c2O[C@H]1CN(C)C(=O)Nc1ccc(C(F)(F)F)cc1`: “inactive”.
Turning to `C[C@H](CO)N1C[C@H](C)[C@@H](CN(C)Cc2ccc(Oc3ccccc3)cc2)Oc2ccc(NC(=O)Nc3ccc(C(F)(F)F)cc3)cc2C1=O`, the cytotoxicity call is “active”.
For the molecule `C[C@@H]1CN([C@H](C)CO)C(=O)c2c(c3ccccc3n2C)-c2ccccc2CO[C@H]1CN(C)C(=O)Nc1ccc(-c2ccccc2)cc1`, the cytotoxicity call was “inactive”.
With `CO[C@H]1CN(C)C(=O)c2ccc(NC(=O)C3CCOCC3)cc2OC[C@H](C)N(Cc2cccnc2)C[C@@H]1C`, the cytotoxicity call is “inactive”.
Consider `C[C@H]1CN([C@@H](C)CO)C(=O)c2cc(NC(=O)C3CCCCC3)ccc2O[C@@H]1CN(C)Cc1ccc(Cl)c(Cl)c1`, for which the cytotoxicity call was “inactive”.
The same measure for `C[C@@H]1CCCCO[C@@H](CN(C)Cc2ccc(C(F)(F)F)cc2)[C@@H](C)CN([C@@H](C)CO)C(=O)c2cc(NC(=O)Nc3ccccc3)ccc2O1`: “inactive”; for `C[C@H](CO)N1C[C@H](C)[C@H](CN(C)C(=O)Nc2ccc3c(c2)OCO3)OCCCC[C@H](C)Oc2ccc(NC(=O)CCC(F)(F)F)cc2C1=O`: “inactive”; for `CCc1ccc(/C=C2\SC(=O)N(CCCCCCNC(=O)c3ccccc3Nc3ccc([N+](=O)[O-])c4nonc34)C2=O)cc1`: “active”.
The same measure for `O=C(CCCCCCC(=O)Nc1ccc([C@H]2C[C@H](c3ccccc3)O[C@H](c3ccc(Oc4ccccc4)cc3)O2)cc1)NO`: “active”; for `C[C@H](CO)N1C[C@H](C)[C@@H](CN(C)Cc2ccc(Oc3ccccc3)cc2)Oc2c(NC(=O)c3ccc(-c4nccs4)cc3)cccc2C1=O`: “inactive”; for `C[C@@H]1CN([C@H](C)CO)C(=O)c2cccc(NC(=O)Nc3cccc4ccccc34)c2O[C@@H]1CN(C)S(=O)(=O)c1ccc(Cl)cc1`: “active”.
In the case of `Cc1cc(C(=O)Nc2cccc3c2O[C@H](CN(C)Cc2ccc4c(c2)OCO4)[C@@H](C)CN([C@@H](C)CO)C3=O)n(C)n1`, the cytotoxicity call was “inactive”.
`CC(C)(C)[S@@](=O)N1Cc2cc(C(=O)N[C@H]3CCN(Cc4ccccc4)C3)nc(-c3cccc(-c4ccncc4)c3)c2[C@H]1CCO`: the cytotoxicity call is “inactive”.
In the case of `COCC#Cc1ccc([C@H]2[C@@H](CO)N3C(=O)CN(C(=O)c4cccnc4)C[C@@H]23)cc1`, the cytotoxicity call was “inactive”.
The same measure for `C[C@H]1CCCCO[C@H](CN(C)C(=O)c2ccccc2)[C@@H](C)CN([C@@H](C)CO)C(=O)c2cc(NC(=O)c3ccccc3)ccc2O1`: “inactive”.
